Screens from PubChem BioAssay.
Most compounds without a hit are left out; they make up all but 13% or so of the library.
Pf growth 96h: Primary qHTS for delayed death inhibitors of the malarial parasite plastid, 96 hour incubation. Potency, µM (doses to about 28.7 µM), without a hit: at the highest dose activity change, negative = inhibition, usual class: inhibitors. AID 504834, 2011. 320,000 compounds, 6.9% hits. P. falciparum luciferase reporter growth, 96 h; also: potency is read from the fitted curve at half-maximal effect
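Readout is luminescence from an integrated firefly luciferase in P. falciparum. Red cells, 2% hematocrit and 0.05% parasitemia final, were cultured with compound through two parasite generations (96 hours) at 37 C, 5% CO2.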
Pf growth 48h: Primary qHTS for delayed death inhibitors of the malarial parasite plastid, 48 hour incubation; AID 504832, 2011; P. falciparum luciferase growth in erythrocytes, 48 h; Potency, µM (highest dose often 28.7 µM), without a hit: at the highest dose activity change, negative = inhibition, most hits filed as inhibitors; 310,000 compounds, 5.9% hits; also: potency is read from the fitted curve at half-maximal effect
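Here the parasites carry a stable luciferase gene and grow inside erythrocytes in Albumax-based RPMI medium with compound for one erythrocytic cycle. Activity is scored as loss of luminescent signal.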
HCV inhibitor: qHTS Assay for Inhibitors of Hepatitis C Virus (HCV); Huh7.5.1 HCVcc-Cre infection, luciferase reporter, 44 h; Potency, µM (highest dose often 41.8 µM), for the others: top-dose activity change, negative = inhibition, usual class: inhibitors; 340,000 compounds, 3.4% hits; AID 651820, 2012; also: potency is read from the fitted curve at half-maximal effect
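Compounds are dispensed onto cells plated 4 h earlier at 1,000 per well, with HCVcc-Cre virus (about 0.5 moi) added next. Following 44 h of culture, luminescent signal is measured for 15 sec after 15 min with substrate at room temperature.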
HCMV inh: qHTS Assay for inhibitors of the human cytomegalovirus (HCMV). activity change, negative = inhibition, % at 57.5 µM. AID 1259415, 2018. HFF cells, HCMV-luciferase reporter, 72 h; hits give low values. 410,000 compounds, 4.5% hits; in the data active = activity change below about -60%; inconclusive = no clear call, values can overlap the other calls; inactive = above about -39%
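Cell-based, HFFs, 1000 cells/well, 16 h 37C; cpds in DMSO + HCMV-luc, MOI 1 PFU/cell; 72 h 37C; OneGlo luminescence after 5 min RT; norm. to buffer vs Salinomycin 10uM.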
Numbers without * were called inactive; ? = inconclusive; / = no result given; [ ] = another dose, or the depositor's remark. Unless noted, calls follow the shape of the dose curve; as a rule, active = well fitted inhibition curve with a large enough effect; inconclusive = small, poorly fitted or top-dose-only effect, or another doubt; inactive = no such curve, though single readings can be large or run the other way. % is scaled to controls: 0 for no effect and ±100 for the full control effect.

SMILES	Pf growth 96h	Pf growth 48h	HCV inhibitor	HCMV inh
Cc1cc(C)cc(N2C(=O)CS(=O)(=O)C23C(=O)N(Cc2ccccc2)c2ccccc23)c1 (stereo unspecified)	/	/	/	-16
Cc1ccc(C)c(NC(=O)c2ccccc2NS(=O)(=O)c2cc([N+](=O)[O-])ccc2C)c1	113%	?	8.9µM*	-87*
Cc1nc(SCC(=O)NCC2CCCO2)c2c3c(sc2n1)CCC3 (stereo unspecified)	?	-7%	-13%	?
CC(C)c1ccc(NC(=O)c2cn(C3CCCCC3)c(=O)c3c2c2ccccc2n3C)cc1	/	/	/	-2
COc1ccc(-c2cc3nc(-c4ccccc4)cc(N4CCN(C(=O)c5ccccc5)CC4)n3n2)cc1	/	/	/	-7
COc1cccc(CNC(=O)C2CCCN(S(=O)(=O)c3ccc4c(ccn4C)c3)C2)c1OC (stereo unspecified)	/	/	/	-30
O=C(C1CCN(S(=O)(=O)c2ccccc2)CC1)N1CCc2ccccc21	?	25%	-1%	24
CCC(C)c1ccc(NC(=O)CN(C)CC(=O)Nc2cccc(OC)c2)cc1 (stereo unspecified)	?	12µM*	7%	-7
COc1ccc(NC(=O)CN2CCN(C(=O)N3CCOCC3)CC2)cc1	2.3µM*	12%	15%	15
CCCSc1ncc(Cl)c(C(=O)N(Cc2ccc(Cl)cc2)Cc2ccco2)n1	/	/	/	-66*
O=C(Cn1nc(C(F)(F)F)c2c1CCCC2)NCCN1CCOCC1	15µM*	12µM*	24%	10
S=C(NNc1ccnc2cc(Cl)ccc12)Nc1ccccc1Cl	0%	?	?	-24
CC(=O)Nc1ccc(S(=O)(=O)N2CCSC2C(=O)O)cc1 (stereo unspecified)	12µM*	/	-2%	37
CCCCNC(=O)C1CCN(S(=O)(=O)c2cc(Br)cc3c2N(C(=O)CC)CC3)CC1	/	/	/	-7
O=C(CSc1nc2sc3c(c2c(=O)[nH]1)CCCC3)Nc1ccccc1F	/	/	/	-10
Cc1c(C(=O)N2CCCCCC2)c(S(=O)(=O)NCc2ccccc2)c(C)n1C	/	/	/	-14
Cn1nc(C(=O)Nc2ccc(F)c(Cl)c2)c2c1-c1ccccc1S(=O)(=O)C2	/	/	/	-19
CC(C)c1nc2c(c(=O)c3ccccc3n2C)c(=O)n1CCc1ccccc1	4.7µM*	?	-59%	-39
Cc1sc(NC(=S)NC(=O)CCc2ccccc2)c(C(N)=O)c1C	48%	24%	?	-83*
Cc1ccc(NC(=O)c2cnn3c(C(F)F)cc(-c4ccccc4)nc23)cc1F	/	/	/	-27
CC(C)(C)c1ccc(C2CC2C(=O)N/N=C\c2ccc[nH]2)cc1 (stereo unspecified)	13%	?	0.56µM*	-100*
CCCCCCCCn1cnc2c(N)c(C)c(C)cc21	?	?	1.6µM*	-13
CC1CCC2(CC1)NC(=O)N(CC(=O)N1c3ccccc3CC1C)C2=O (stereo unspecified)	/	/	19%	-71*
O=C(CSCc1c(Cl)cccc1Cl)NCc1ccco1	13µM*	?	-13%	15
CCc1cccc(C)c1NC(=O)C1CCN(c2nn3c(=O)cc(C)nc3s2)CC1	9.3µM*	-11%	2%	-27
SMILES	Pf growth 96h	Pf growth 48h	HCV inhibitor	HCMV inh
CCOC(=O)c1ccc(NC(=O)CC2C(=O)N(c3ccc(F)cc3)C(=O)N2Cc2ccc3c(c2)OCO3)cc1 (stereo unspecified)	/	/	/	15
CC1=CC(C)(C)Nc2ccc(OC(=O)C(C)N3C(=O)c4ccccc4C3=O)cc21 (stereo unspecified)	?	13µM*	?	-74*
COc1cc(NC(=O)c2cc([N+](=O)[O-])ccc2NC(=O)CNC2CCCCC2)cc(OC)c1	12%	0.83µM*	?	15
CCN(CC)CCNC(=O)c1ccc(NC(=O)c2ccc(S(=O)(=O)N3CCCCCC3)cc2)cc1	?	1.7µM*	10µM*	-32
COc1ccc(OC)c(NS(=O)(=O)c2ccc(Cl)nc2)c1	-12%	-7%	15%	0
CSc1cccc(NC(=S)N2CCC(c3ccccc3)C2)c1 (stereo unspecified)	6%	-3%[0.00184 µM]	-29%	-82*
Cc1ccc(C)c(NC(=O)CCCn2c(C)c3cnn(-c4ccccc4)c(=O)c3c2C)c1	/	/	/	-13
